Data taken from PubChem BioAssay (NCI).
Compounds without any hit were thinned out: in the full panel of roughly 79,000, 15% have a hit. Calls of active or inactive are those of the source. Cut-off read from the data, not from the text of the source: active = growth inhibition above about 70%; inactive = the rest.

Assay: NCI Yeast Anticancer Drug Screen. Data for the rad52 strain (AID 147);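 note: 0% = growth of vehicle-treated control cultures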
Conditions: S. cerevisiae rad52 mutant growth inhibition, active compounds read high
Experimental: Growth inhibition of yeast strains with defined genetic alterations is measured as a screen for potential anti-cancer activity. Selected strains with alterations in DNA damage repair or cell cycle control were exposed to compounds and growth inhibition was measured relative to vehicle treated controls. The strain used in this assay is rad52

Compound	growth inhibition (at 1.2 µM)	growth inhibition (at 3.7 µM)	growth inhibition (at 11.0 µM)	growth inhibition (at 33.0 µM)	growth inhibition (at 100.0 µM)
Cc1ccc([N+](=O)[O-])c2c(NCCC[N+](C)(C)[O-])c3ccccc3nc12	-8% (inactive)	-4% (inactive)	8% (inactive)	47% (inactive)	85% (active)
c1ccc2c(c1)N=C1CCCC3CCCC123 (stereo not given)	3% (inactive)	4% (inactive)	11% (inactive)	56% (inactive)	98% (active)
O=C1c2ccccc2C(=O)c2c(O)c(NCCNCCO)cc(O)c21	-31% (inactive)	-13% (inactive)	6% (inactive)	88% (active)	92% (active)
COc1ccc2c(c1)CCCC(Br)C2=O (stereo not given)	12% (inactive)	17% (inactive)	27% (inactive)	64% (inactive)	98% (active)
COc1cccc(/C=C2\S/C(=N/Nc3nc(-c4ccc([N+](=O)[O-])cc4)cs3)NC2=O)c1O	15% (inactive)	21% (inactive)	58% (inactive)	72% (active)	80% (active)
CCCCCCCSCC1C(=O)C23C(O)C1CCC2C12COC3(O)C(O)C1C(C)(C)CCC2O (stereo not given)	13% (inactive)	14% (inactive)	71% (active)	94% (active)	85% (active)
CCOP(=O)(OCC)/C(C#N)=C/c1ccc(-c2ccc(F)cc2F)o1	2% (inactive)	4% (inactive)	4% (inactive)	4% (inactive)	4% (inactive)
O=[N+]([O-])c1ccc(/C=C\c2ccc3c(c2)OCO3)c([N+](=O)[O-])c1	3% (inactive)	12% (inactive)	26% (inactive)	54% (inactive)	83% (active)
